The record followed here is PubChem BioAssay (NCATS).

Several values for one entry are separate records, joined by “and”; a condition that tells them apart may be missing. Identical values can stand only once. Activity calls are given as the source filed them. Entries that show only a call come without a potency. Unless noted, calls come from the whole dose curve; as a rule, active = well fitted curve in the direction sought with a large enough effect; inconclusive = small, poorly fitted or top-dose-only effect, or another doubt; inactive = no such curve, though single readings can be large; an effect the other way counts as inactive or inconclusive.

In experiment [1] the target is Ubiquitin carboxyl-terminal hydrolase 1 (Homo sapiens) (UniProt O94782). The experiment in a line: Inhibitors of USP1/UAF1: Pilot qHTS (AID 504865).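 Note: rhodamine fluorescence freed from ubiquitin-rhodamine substrate followed over time; top concentration of the series differs between compounds; nearly all actives have a fitted effect of over 35% in size.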 In outline:
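Kinetic fluorescence assay: 1nM USP1/UAF1, 15 min compound preincubation, then 150nM Ub-Rho; 480/540 nm.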
For orientation: In qHTS, concentration-response curves come from the screen itself.

Experiment [2] in a line: qHTS for Inhibitors of ATXN expression: Validation of Cytotoxic Assay (AID 588349). Note: potency is the fitted concentration of half-maximal effect. In outline:
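Cytotoxicity counter-screen: ATP-based luminescent viability (CellTiter Glo) after 72 hr exposure of HEK293 cells to a compound titration at 37 degrees C.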

The target of experiment [3] is Estrogen receptor (Homo sapiens) (UniProt P03372). The experiment can be described thus: qHTS assay for small molecule antagonists of estrogen receptor alpha signaling (AID 588513; active = well fitted curve in the direction sought with a large enough effect in the signal ratio, with a control signal flat, not every such curve was filed as active; inconclusive = small, poorly fitted or top-dose-only effect, or effect the other way, or a change in a side signal; inactive = no such curve, though single readings can be large or run the other way; the % refers to the signal ratio; note: potency is the fitted concentration of half-maximal effect). In outline: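 Cells were plated at 5000/well and incubated 4 h at 37 C. Compounds were added as 1:2 dilution series, duplicates. 17-beta-estradiol (0.5nM final) was added for 18 h before CCF4 detection.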
Chain of Estrogen receptor (Homo sapiens) (P03372 whole entry, looked up): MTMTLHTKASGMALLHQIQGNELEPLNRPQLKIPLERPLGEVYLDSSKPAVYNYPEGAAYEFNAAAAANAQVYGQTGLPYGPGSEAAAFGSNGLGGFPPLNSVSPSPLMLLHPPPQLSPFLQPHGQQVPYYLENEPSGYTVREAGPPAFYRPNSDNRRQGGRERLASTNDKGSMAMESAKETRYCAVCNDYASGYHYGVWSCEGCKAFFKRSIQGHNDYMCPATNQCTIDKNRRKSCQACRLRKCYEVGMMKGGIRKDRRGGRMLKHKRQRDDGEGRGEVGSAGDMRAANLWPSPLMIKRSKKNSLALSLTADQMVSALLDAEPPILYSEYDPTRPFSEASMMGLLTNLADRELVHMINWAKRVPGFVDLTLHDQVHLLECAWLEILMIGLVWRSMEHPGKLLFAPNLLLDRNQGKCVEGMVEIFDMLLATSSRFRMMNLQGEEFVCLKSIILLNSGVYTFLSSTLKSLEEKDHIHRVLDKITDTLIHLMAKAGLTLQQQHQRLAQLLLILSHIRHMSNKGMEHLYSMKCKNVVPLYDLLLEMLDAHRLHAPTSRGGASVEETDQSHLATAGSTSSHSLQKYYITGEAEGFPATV

The target is the same in experiment [4]. The experiment can be described thus: qHTS assay for small molecule agonists of estrogen receptor alpha signaling (AID 588514; calls by dose curve; note: nearly all actives have a fitted effect of over 70% in size). In outline: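 EC50 and efficacy came from Hill fits of beta-lactamase reporter signal (CCF4 dye, 2 h at room temperature) scaled between DMSO and 20 nM 17-beta-estradiol. Agonist mode: HEK293 ER-alpha-UAS-bla cells in charcoal/dextran-stripped serum medium, 18 h compound exposure at 37 C.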

In experiment [5] the target is Glucocorticoid receptor (Homo sapiens) (UniProt P04150). The experiment can be described thus: qHTS assay for small molecule agonists of glucocorticoid receptor signaling (AID 588532; active = well fitted curve in the direction sought with a large enough effect in the signal ratio, with a control signal flat; inconclusive = small, poorly fitted or top-dose-only effect, or a change in a side signal; inactive = no such curve, though single readings can be large or run the other way; the % refers to the signal ratio). Particulars: HeLa MMTV-bla, beta-lactamase ratio, agonist, 18 h; active compounds read high; percent of dexamethasone control, DMSO zero. In a few lines: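 Titration series, up to 92 uM, applied to GRE-bla HeLa cells for 18 h at 37 C. Detection by CCF4 FRET substrate after 2 h at RT.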
Chain of Glucocorticoid receptor (Homo sapiens) (P04150 whole entry, looked up): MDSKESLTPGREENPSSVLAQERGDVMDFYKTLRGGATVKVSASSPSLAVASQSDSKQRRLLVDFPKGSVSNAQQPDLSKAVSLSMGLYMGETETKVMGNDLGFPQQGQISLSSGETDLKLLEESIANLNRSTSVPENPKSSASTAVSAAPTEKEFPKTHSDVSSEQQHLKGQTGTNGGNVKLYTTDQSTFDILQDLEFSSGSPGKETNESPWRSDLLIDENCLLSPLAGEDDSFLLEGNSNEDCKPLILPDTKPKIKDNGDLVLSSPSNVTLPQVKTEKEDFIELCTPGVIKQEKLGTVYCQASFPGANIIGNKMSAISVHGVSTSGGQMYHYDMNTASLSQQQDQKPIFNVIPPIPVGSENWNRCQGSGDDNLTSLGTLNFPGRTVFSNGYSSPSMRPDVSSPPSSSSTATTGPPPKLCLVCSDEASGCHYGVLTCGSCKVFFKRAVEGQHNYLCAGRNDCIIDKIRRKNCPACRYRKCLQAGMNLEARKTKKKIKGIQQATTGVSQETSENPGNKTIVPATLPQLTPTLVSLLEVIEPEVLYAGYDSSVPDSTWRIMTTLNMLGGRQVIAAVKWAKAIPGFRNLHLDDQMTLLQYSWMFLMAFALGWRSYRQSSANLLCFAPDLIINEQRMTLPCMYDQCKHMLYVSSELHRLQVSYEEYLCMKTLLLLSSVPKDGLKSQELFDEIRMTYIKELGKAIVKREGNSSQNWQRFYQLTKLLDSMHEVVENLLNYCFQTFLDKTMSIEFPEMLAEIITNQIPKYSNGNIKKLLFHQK

The target is the same in experiment [6]. The experiment can be described thus: qHTS assay for small molecule antagonists of glucocorticoid receptor signaling (AID 588533; active = well fitted inhibition curve with a large enough effect in the signal ratio, with a control signal flat, not every such curve was filed as active; inconclusive = small, poorly fitted or top-dose-only effect, or effect the other way, or a change in a side signal; the % refers to the signal ratio;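 note: cells stimulated with 2 nM dexamethasone as agonist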). In outline:
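Antagonist-mode qHTS: compound titrations added to GRE-bla HeLa cells, then dexamethasone 2 nM final; 18 h, 37 C. CCF4 FRET fluorescence normalized to dexamethasone and DMSO; IC50 from Hill fit.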

For experiment [7], the target named is DNA dC->dU-editing enzyme APOBEC-3G (Homo sapiens) (UniProt Q9HC16). The experiment in a line: qHTS for inhibitors of Vif-A3G interactions: Validation (AID 588379). In outline:
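Yellow fluorescence (Ex 488, Em 500-530) of Vif-coexpressing HeLa A3G-eYFP cells, scanned by Acumen cytometer, reports blocked A3G degradation. Cells plated at 700/well overnight at 37 deg C before compound addition, then a further overnight compound incubation at 37 deg C.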

For experiment [8], the target named is Bile acid receptor (Homo sapiens) (UniProt Q96RI1). The experiment in a line: qHTS assay for small molecule antagonists of farnesoid X receptor signaling (AID 588526; calls by dose curve). In a few lines:
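Concentration-response titrations were fitted to the Hill equation for half-maximal inhibition and maximal response, with data normalised to 50 uM chenodeoxycholic acid and DMSO control wells. Cells: FXR-UAS-bla HEK293T, dialyzed FBS.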

Chain of Bile acid receptor (Homo sapiens) (Q96RI1 whole entry, looked up): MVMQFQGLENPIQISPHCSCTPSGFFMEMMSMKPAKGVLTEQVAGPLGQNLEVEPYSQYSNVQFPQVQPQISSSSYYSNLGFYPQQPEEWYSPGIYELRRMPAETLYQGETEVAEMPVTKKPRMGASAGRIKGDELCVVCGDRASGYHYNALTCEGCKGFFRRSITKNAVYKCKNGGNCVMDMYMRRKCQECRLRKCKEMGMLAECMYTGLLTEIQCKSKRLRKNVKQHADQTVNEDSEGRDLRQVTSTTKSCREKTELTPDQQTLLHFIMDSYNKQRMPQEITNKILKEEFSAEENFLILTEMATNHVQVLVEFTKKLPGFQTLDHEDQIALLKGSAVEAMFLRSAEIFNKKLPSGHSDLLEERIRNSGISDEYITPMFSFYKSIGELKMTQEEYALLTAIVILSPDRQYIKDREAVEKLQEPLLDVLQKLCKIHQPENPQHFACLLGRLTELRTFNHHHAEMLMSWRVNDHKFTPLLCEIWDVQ
Chain of Ubiquitin carboxyl-terminal hydrolase 1 (Homo sapiens) (O94782 whole entry, looked up): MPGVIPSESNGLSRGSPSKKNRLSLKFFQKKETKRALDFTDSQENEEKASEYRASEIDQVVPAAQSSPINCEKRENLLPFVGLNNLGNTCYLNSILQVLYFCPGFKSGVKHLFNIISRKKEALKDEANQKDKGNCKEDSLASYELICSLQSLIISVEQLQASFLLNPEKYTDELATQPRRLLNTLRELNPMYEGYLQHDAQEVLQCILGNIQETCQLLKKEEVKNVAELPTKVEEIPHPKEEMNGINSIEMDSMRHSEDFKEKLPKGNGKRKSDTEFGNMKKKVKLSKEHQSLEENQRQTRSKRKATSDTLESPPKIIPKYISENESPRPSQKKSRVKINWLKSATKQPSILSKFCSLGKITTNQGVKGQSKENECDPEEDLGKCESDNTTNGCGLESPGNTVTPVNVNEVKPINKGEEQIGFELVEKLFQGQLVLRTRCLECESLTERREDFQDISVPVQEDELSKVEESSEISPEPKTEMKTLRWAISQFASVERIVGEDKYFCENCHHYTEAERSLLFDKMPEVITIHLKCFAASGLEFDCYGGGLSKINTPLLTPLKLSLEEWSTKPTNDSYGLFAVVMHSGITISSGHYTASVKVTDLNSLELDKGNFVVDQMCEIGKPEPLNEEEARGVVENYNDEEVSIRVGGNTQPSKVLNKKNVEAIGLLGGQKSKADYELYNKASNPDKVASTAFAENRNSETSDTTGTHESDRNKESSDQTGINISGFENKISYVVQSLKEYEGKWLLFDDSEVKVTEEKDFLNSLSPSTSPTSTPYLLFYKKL
Chain of DNA dC->dU-editing enzyme APOBEC-3G (Homo sapiens) (Q9HC16 whole entry, looked up): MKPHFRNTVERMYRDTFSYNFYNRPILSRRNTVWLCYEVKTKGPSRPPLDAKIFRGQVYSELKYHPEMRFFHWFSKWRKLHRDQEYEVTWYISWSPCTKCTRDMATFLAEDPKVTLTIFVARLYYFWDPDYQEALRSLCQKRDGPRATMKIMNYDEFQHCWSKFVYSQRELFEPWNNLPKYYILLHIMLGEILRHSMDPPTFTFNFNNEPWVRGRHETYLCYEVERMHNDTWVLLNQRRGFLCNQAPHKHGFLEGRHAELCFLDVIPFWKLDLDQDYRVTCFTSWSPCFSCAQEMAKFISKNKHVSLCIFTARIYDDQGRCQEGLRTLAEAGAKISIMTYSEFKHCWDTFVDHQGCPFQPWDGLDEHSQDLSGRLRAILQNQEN

Consider `CCCNC(=O)NS(=O)(=O)c1ccc(Cl)cc1`, for which the Potency entry in experiment [1], in experiment [2], in experiment [3] and in experiment [6] was “inactive” in each case. Also, the outcome in experiment [4] was inactive. The activation in experiment [5] is 0.922% (inactive) and 6.93% (inactive).

Turning to `CCN(CC)CCNC(=O)c1ccc(N)cc1`, in experiment [2], the Potency result is “inactive”.

For the molecule `COc1ccc(Cc2nccc3cc(OC)c(OC)cc23)cc1OC`, the Potency entry in experiment [2] was “inactive”. In experiment [7], the molecule was called inactive.

For `COc1ccc2c3c1OC1C[C@@H](O)C=C[C@@]31CCN(C)C2` (some centres not stated), in experiment [1], the Potency entry was “inactive”. The call in experiment [7] was inactive.

`COc1ccc(-c2coc3cc(O)cc(O)c3c2=O)cc1`: the call in experiment [7] was inactive.

`O=c1c(O)c(-c2ccc(O)cc2)oc2cc(O)cc(O)c12`: the molecule was classed as inactive in experiment [7] and in experiment [8]. In experiment [5], the activation is -2.66% (inactive) and -3.79% (inactive).

For `C[N+](C)(C)CC(=O)O`, in experiment [2], the Potency entry is “inactive”.

For the molecule `O=C1NC(=O)C(c2ccccc2)(c2ccccc2)N1`, the Potency result in experiment [1], in experiment [2] and in experiment [6] was “inactive” throughout. The activation in experiment [5] was -3.98% (inactive) and -0.765% (inactive) and -12.7% (inactive).

For the molecule `CN(C)CCC(c1ccccc1)c1ccccn1` (configuration not stated), the Potency entry in experiment [1] and in experiment [2] was “inactive” each time. Besides, the activation in experiment [5] was 4.14% (inactive).

As to `CC/C(=C(\c1ccccc1)c1ccc(OCCN(C)C)cc1)c1ccccc1`, in experiment [2], the Potency was 25.1 µM (active). Besides, in experiment [7], the result was inactive. In addition, the activation in experiment [5] is 5.77% (inactive) and -2.85% (inactive). Further, the Potency entry in experiment [6] was “inactive”.

With `CC(=O)N[C@@H](CS)C(=O)O`, the Potency result in experiment [1], in experiment [2] and in experiment [6] was “inactive” throughout. In addition, the molecule was called inactive in experiment [8].

Take `Clc1ccc(Cn2c(CN3CCCC3)nc3ccccc32)cc1`: the Potency result in experiment [2] is “inactive”.

`O=c1[nH]cnc2c1ncn2[C@H]1CC[C@@H](CO)O1`: the Potency result in experiment [1], in experiment [3] and in experiment [6] was “inactive” throughout. Moreover, in experiment [4], the outcome was inactive. For the same molecule, the activation in experiment [5] was 10.5% (inactive) and 6.23% (inactive).

As for `CS(=O)c1ccc(-c2nc(-c3ccc(F)cc3)c(-c3ccncc3)[nH]2)cc1` (configuration not stated), the call in experiment [7] was inactive.

Regarding `CC1=C(/C=C/C(C)=C/C=C/C(C)=C/C(=O)Nc2ccc(O)cc2)C(C)(C)CCC1`, the Potency entry in experiment [1] is “inactive”. The Potency in experiment [2] is 31.6 µM (active); in experiment [3] it was 15.8 µM [inconclusive] (active). For the same molecule, the molecule was classed as inactive in experiment [4].

On to `CCCCC1C(=O)N(c2ccccc2)N(c2ccccc2)C1=O`, for which the Potency entry in experiment [1], in experiment [2], in experiment [3] and in experiment [6] was “inactive” throughout. For the same molecule, the molecule was called inactive in experiment [4] and in experiment [8]. Further, in experiment [5], the activation was -0.201% (inactive) and -2.53% (inactive).

As to `O=c1cc(-c2ccccc2)oc2cc(O)c(O)c(O)c12`, the molecule was classed as inactive in experiment [7].

In the case of `O=C(O)Cc1cccc2ccccc12`, the Potency entry in experiment [1] is “inactive”. In addition, the call in experiment [8] was inactive.
